Screening results as filed in PubChem BioAssay.
hgDAF-12 ag: agonists of H. glycines DAF-12 nuclear receptor; HEK293 GAL4-hgDAF12 UAS-luciferase reporter, agonist luminescence; normalized to butyrate control; activation, % at 6.8 µM; actives 1.8% (n = 370,000); AID 687014;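 active means activation above a cutoff set at the mean of all screened compounds plus 3 SD, cut at about 10% in these data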
esBAF inh: SWI/SNF esBAF complex inhibition | mouse ES cells, Bmi1-luciferase knock-in reporter, 24 h; 100% = twice the neutral-well signal | reporter increase, % at 12.5 µM | actives 2% (n = 350,000) | AID 602393; in the data active means activation above about 40%;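 further: a rise in the Bmi1 reporter signal indicates esBAF inhibition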
Wnt act: activators of Wnt/beta-catenin signaling; Wnt/beta-catenin reporter cell assay, activator, plate reader; activation, % at 9.35 µM; actives 1.2% (n = 300,000); AID 743398; in the data active means activation above about 30%, passing the limit was not always enough
ssDAF12 agonist: activators of S. stercoralis DAF-12 nuclear receptor | actives 1% (n = 370,000) | AID 652126 | activation, % at 6.8 µM | HEK293 ssDAF-12/GRIP1 lit1-tk-luc reporter, luminescence; % of 3 µM dafachronic acid response;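 active means activation above the mean over all tested compounds plus 3 SD, cut at about 0.9% in these data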
hcDAF12 agonist: activators of H. contortus DAF-12 nuclear receptor; HEK293 hcDAF-12 lit1-tk-luc reporter, luminescence; 0% DMSO, 100% Δ7-dafachronic acid; activation, % at 6.8 µM; actives 1.4% (n = 370,000); AID 652067;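 active means activation above the mean of all tested compounds plus 3 SD, cut at about 5.5% in these data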
DAX1 inh: blocks DAX1 repression of SF-1 activated StAR promoter; actives 1.1% (n = 370,000); AID 652010; HEK293T StAR-luciferase reporter, SF-1/DAX-1 repression relief; inhibition, % at 6.8 µM;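 active means inhibition above the mean over all tested compounds plus 3 SD, cut at about 3.6% in these data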;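 further: higher inhibition means more luminescence from relief of DAX-1 repression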
Hits are given with their value. This is a sample that favours compounds with a hit; in the whole collection about 4.2% have one here.

Results for C(=N\Nc1nc2ccccc2[nH]1)/c1cccc2cccnc12 ?
hgDAF-12 ag: inactive; Wnt act: 37.3; ssDAF12 agonist: inactive; hcDAF12 agonist: inactive; DAX1 inh: inactive

How did O=C(C[C@@H]1CC[C@H](NC(=O)C2CCC2)[C@H](CO)O1)NC1CCCCC1 do in these assays?
esBAF inh: inactive

How did Cc1nc2ccccc2c(=O)n1Nc1cccc(Cl)c1 do in these assays?
hgDAF-12 ag: inactive; Wnt act: inactive; ssDAF12 agonist: inactive; hcDAF12 agonist: inactive; DAX1 inh: inactive

What do the screens show for `COc1cc(C(=O)OC2CC3CCC2(C)C3(C)C)ccc1OC(C)=O` (configuration not stated)?
hgDAF-12 ag: inactive; esBAF inh: 48.7; Wnt act: inactive; ssDAF12 agonist: inactive; hcDAF12 agonist: inactive; DAX1 inh: inactive

How did COc1ccc(N2C(=O)c3ccccc3NC23CCC(C)CC3)cc1 (configuration not stated) do in these assays?
hgDAF-12 ag: 12.8; ssDAF12 agonist: inactive; hcDAF12 agonist: inactive; DAX1 inh: inactive

Results for COc1ccc(-c2nn(-c3ccccc3)cc2/C=C2/SC(=S)N(CCC(=O)O)C2=O)cc1 ?
hgDAF-12 ag: inactive; esBAF inh: inactive; Wnt act: inactive; ssDAF12 agonist: inactive; hcDAF12 agonist: inactive; DAX1 inh: inactive

How did O=C(OCc1ccc(Cl)c(Cl)c1)c1ccc[nH]1 do in these assays?
hgDAF-12 ag: inactive; esBAF inh: 49.7; Wnt act: inactive; ssDAF12 agonist: inactive; hcDAF12 agonist: inactive; DAX1 inh: inactive

How did CS(=O)(=O)N1[C@@H]2c3ccc(-c4ccccc4)c(=O)n3C[C@@H]2[C@@H](CO)[C@@H]1C(=O)NC1CCC1 do in these assays?
esBAF inh: inactive

Results for Cn1c(CNc2ccc(F)cc2)nc2ccccc21 ?
hgDAF-12 ag: 13.2; esBAF inh: 68.5; Wnt act: inactive; ssDAF12 agonist: 3.1; hcDAF12 agonist: 6.5; DAX1 inh: inactive

Results for COc1ccc(C#Cc2ccc3c(c2)O[C@H](CN(C)C(=O)c2ccccn2)[C@@H](C)CN([C@@H](C)CO)S3(=O)=O)cc1 ?
esBAF inh: inactive

What do the screens show for `Cc1sc2nc3c4ccccc4c(NCc4ccco4)nn3c(=O)c2c1C`?
hgDAF-12 ag: 14; ssDAF12 agonist: inactive; hcDAF12 agonist: 7.5; DAX1 inh: inactive

What do the screens show for `O=C(CSc1nnc2c3ccccc3c3ccccc3c2n1)Nc1ccccc1F`?
hgDAF-12 ag: inactive; esBAF inh: inactive; ssDAF12 agonist: inactive; hcDAF12 agonist: 5.8; DAX1 inh: inactive

What do the screens show for `COc1ccc(C(=O)Nc2ccc(Nc3ccccc3)cc2)cc1[N+](=O)[O-]`?
hgDAF-12 ag: inactive; esBAF inh: inactive; Wnt act: inactive; ssDAF12 agonist: inactive; hcDAF12 agonist: inactive; DAX1 inh: inactive

What do the screens show for `Cc1cccc(NC(=O)CSc2nc3ccccc3o2)c1`?
hgDAF-12 ag: 12.7; esBAF inh: 46.8; ssDAF12 agonist: inactive; hcDAF12 agonist: inactive; DAX1 inh: inactive

How did Clc1ccccc1OCCCCn1ccnc1 do in these assays?
hgDAF-12 ag: inactive; esBAF inh: inactive; ssDAF12 agonist: inactive; hcDAF12 agonist: inactive; DAX1 inh: inactive

What do the screens show for `COc1ccc(NC(=O)N(C)C[C@H]2Oc3c(NC(=O)C4CCOCC4)cccc3C(=O)N([C@@H](C)CO)C[C@H]2C)cc1`?
esBAF inh: inactive

What do the screens show for `O=C(Nc1cccc(-c2csc(Nc3cccc(C(F)(F)F)c3)n2)c1)c1ccccc1`?
hgDAF-12 ag: inactive; esBAF inh: inactive; Wnt act: inactive; ssDAF12 agonist: inactive; hcDAF12 agonist: inactive; DAX1 inh: inactive

What do the screens show for `Cc1nc2ccc(S(=O)(=O)NCC(=O)N3CCc4ccccc43)cc2s1`?
hgDAF-12 ag: inactive; esBAF inh: inactive; Wnt act: inactive; ssDAF12 agonist: 0.9; hcDAF12 agonist: inactive; DAX1 inh: inactive

Results for COc1cccc(S(=O)(=O)N[C@H]2C=C[C@@H](CC(=O)NCc3ccc(Cl)cc3)O[C@@H]2CO)c1 ?
esBAF inh: inactive

Results for C=CCC1(CC=C)CCCN1C(=O)c1ccc2oc(CCCC)nc2c1 ?
hgDAF-12 ag: 11.6; esBAF inh: inactive; Wnt act: inactive; ssDAF12 agonist: inactive; hcDAF12 agonist: 6.3; DAX1 inh: inactive

Results for COc1cc2oc3ccccc3c(=O)c2cc1OC ?
esBAF inh: inactive

How did CC(=C1C(=O)c2ccccc2C1=O)N1CCc2ccccc2C1 do in these assays?
hgDAF-12 ag: inactive; esBAF inh: inactive; Wnt act: inactive; ssDAF12 agonist: inactive; hcDAF12 agonist: 5.7; DAX1 inh: inactive

What do the screens show for `O=S(=O)(c1cccc(F)c1)N1CC[C@@H]2[C@H]1c1cc(C#Cc3ccccc3F)ccc1N[C@@H]2CO`?
esBAF inh: inactive

Results for O=C(c1ccc2nc(Cc3cccc(Cl)c3)oc2c1)N1CCC(O)CC1 ?
hgDAF-12 ag: inactive; Wnt act: inactive; ssDAF12 agonist: inactive; hcDAF12 agonist: inactive; DAX1 inh: inactive

What do the screens show for `COc1ccc(-c2cc(-c3ccccc3)c(-c3ccccc3)nn2)cc1`?
hgDAF-12 ag: inactive; Wnt act: inactive; ssDAF12 agonist: inactive; hcDAF12 agonist: inactive; DAX1 inh: inactive

Results for Cc1noc(C)c1-c1csc(N2CCC(C(N)=O)CC2)n1 ?
hgDAF-12 ag: inactive; esBAF inh: 74.4; Wnt act: inactive; ssDAF12 agonist: inactive; hcDAF12 agonist: inactive; DAX1 inh: inactive

How did Cc1cccc(NC(=S)NNC(=O)c2cc3c(s2)CCC(C)C3)c1C (configuration not stated) do in these assays?
hgDAF-12 ag: inactive; Wnt act: inactive; ssDAF12 agonist: 20; hcDAF12 agonist: inactive; DAX1 inh: inactive

How did Cc1ccc(C(=O)CC(=O)c2cccc(F)c2)c(O)c1 do in these assays?
hgDAF-12 ag: inactive; esBAF inh: 46.2; ssDAF12 agonist: inactive; hcDAF12 agonist: inactive; DAX1 inh: inactive

What do the screens show for `CCOc1ccc2c(c1)C(=NNC(=O)c1ccncc1)c1cc(OCC)ccc1-2`?
hgDAF-12 ag: inactive; esBAF inh: 54; Wnt act: 49; ssDAF12 agonist: inactive; hcDAF12 agonist: inactive; DAX1 inh: inactive

What do the screens show for `O=C(OCC(=O)C12CC3CC(CC(C3)C1)C2)c1ccc(O)cc1O`?
hgDAF-12 ag: inactive; esBAF inh: 51; Wnt act: inactive; ssDAF12 agonist: inactive; hcDAF12 agonist: inactive; DAX1 inh: inactive

What do the screens show for `O=C(CN1CCOCC1)N[C@H]1CC[C@H](CCNS(=O)(=O)c2ccccc2F)O[C@@H]1CO`?
esBAF inh: inactive

Results for Cc1nc2nc(-c3ccccc3)nn2c(C)c1Cl ?
hgDAF-12 ag: inactive; ssDAF12 agonist: 0.9; hcDAF12 agonist: 5.6; DAX1 inh: inactive

Results for CN1C/C(=C/c2ccsc2)C(=O)/C(=C/c2ccsc2)C1 ?
hgDAF-12 ag: inactive; esBAF inh: inactive; Wnt act: inactive; ssDAF12 agonist: inactive; hcDAF12 agonist: inactive; DAX1 inh: inactive

What do the screens show for `Oc1[nH]c2ccccc2c1N=Nc1ccccc1Cl`?
hgDAF-12 ag: inactive; Wnt act: inactive; ssDAF12 agonist: 2.5; hcDAF12 agonist: inactive; DAX1 inh: inactive

How did COc1ccc2nc(NC3=NCCC3)sc2c1 do in these assays?
hgDAF-12 ag: inactive; esBAF inh: 58; Wnt act: 57; ssDAF12 agonist: inactive; hcDAF12 agonist: inactive; DAX1 inh: inactive
